# Measured values as given in the supplement of paper PMC10338343.
# ± gives the standard deviation.
# Tested on: MILI (PIWIL2) piRISC loaded with piRNA #1 (26 nt)
# Assay: pre-steady-state target cleavage rate (min^-1); guide: piRNA #1 5'p-UGAGGUAGUAGGUUGUAUAGUAUCCA; MIWI and MILI are mouse PIWI proteins and EfPiwi is from a freshwater sponge; tags in brackets are library labels; higher = faster piRNA-guided slicing of the target
# Conditions: auxiliary factor: 500 nM mouse GTSF1
# Outline: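 With or without 500 nM GTSF1 partner protein, 1 nM active affinity-purified piRISC carrying one synthetic guide was mixed with 0.1 nM transcribed, DNA-blocked target RNA library in HEPES–potassium acetate buffer at 33 °C for 0–8 or 0–960 min. Uncleaved targets were sequenced and normalised to depth and to weakly complementary targets, three trials were pooled, and k3 was capped at 0.0001 min^-1. The pre-steady-state cleavage rate came from a burst-and-steady-state fit.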
row,Sequence,pre-steady-state target cleavage rate
1,GGAGACCUAUCUAUACAAGCUACAACCUCA,0.169 ± 0.015
2,GGAGACCUUACUAUAGAACCUACUAGCUCA,0.00445 ± 0.0038
3,GGAGACCUAUGUAUACUACCUACUUCCUCA,0.0346 ± 0.0069
4,GGAGACCUAUGUAUACAACCUACAUCCUCA,0.00671 ± 0.0026
5,GGAGACCUAUGUAUACAAGCUACUAGCUCA,0.0122 ± 0.0045
6,GGAGUGGAUUCUAUACAACCUACUAGCUCA,0.0603 ± 0.012
7,GGAGACCUAUGAUAACAAGCUACUACCACA,0.0117 ± 0.0047
8,GGAGACCUUACUAUCAACCUACUACCUCA,0.0728 ± 0.0079
9,GGAGACCUAUCUAUACAACCUACUAGCCUCA,0.147 ± 0.02
10,GGAGACCUAUGAUUACAACCUACCACCUCA,0.00484 ± 0.0035
11,GGAGACGAUUCUUUACAACCUACUACCUCA,0.152 ± 0.011
12,GGAGACCUAUGAUUACAACCUAGCUACCUCA,0.00386 ± 0.0032
13,GGAGACCUAUCAAUACAACCUAGUACCUCA,0.00718 ± 0.0036
14,GGAGACCUAACUAUUCAACCUACUACCACA,0.118 ± 0.022
15,GGAGAGGAUACAAUUCAACCUACUACCUCA,0.174 ± 0.012
16,GGAGACCUAUGAUAUGUUCAUACUACCUCA,< 0.0001
